Assay outcomes from PubChem BioAssay.
Many of the other results were omitted from the sample, so hits are more common in it than they were.
GIRK2 act – Activates human GIRK2-containing potassium channels; P48051; HEK293 GIRK2/NPY4 cells, thallium flux fluorescence; activation (% efficacy), % for hits at 37.5 µM; 34,000 tested, under 10 active; AID 1259324;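 active means primary screen hit, no activity in plain HEK293 cells, and in GIRK2-only cells above 5% efficacy rising with concentration; inactive means the rest, including fluorescent compounds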;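 further: efficacy is normalized control-subtracted fluorescence 15 s after thallium addition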
Target sequence (P48051 whole entry, looked up): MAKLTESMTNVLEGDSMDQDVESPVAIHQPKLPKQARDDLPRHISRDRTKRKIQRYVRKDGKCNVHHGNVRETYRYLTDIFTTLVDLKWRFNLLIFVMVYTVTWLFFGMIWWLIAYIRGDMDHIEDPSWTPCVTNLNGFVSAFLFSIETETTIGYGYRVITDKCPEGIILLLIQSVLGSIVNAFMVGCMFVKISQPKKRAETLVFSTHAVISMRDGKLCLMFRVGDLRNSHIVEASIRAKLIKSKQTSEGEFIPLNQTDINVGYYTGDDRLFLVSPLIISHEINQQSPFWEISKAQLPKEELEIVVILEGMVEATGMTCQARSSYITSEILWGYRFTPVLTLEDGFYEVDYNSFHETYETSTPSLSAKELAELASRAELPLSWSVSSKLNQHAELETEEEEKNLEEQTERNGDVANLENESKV
AMPAR-TARP mod – modulators of AMPA receptor GluA2-stargazin complexes; O88602+P19491; calls only at 30 µM; 3.5% of 40,000 active; HEK293 GluA2+stargazin, membrane potential dye (FDSS), glutamate EC50; hits were called plate by plate, in both directions;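 active means any of four per-well response measures lying three or more SD from its plate-wide compound average, in either direction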
* = called active by the depositor; i = inactive; nt = not tested or not shown; + = active, no number.

SMILES	GIRK2 act	AMPAR-TARP mod
O=C(NCc1ccccc1)C(=O)c1cn(CC(=O)N2CCOCC2)c2ccccc12	nt	i
COCCn1c(N)c(C(=O)NCc2ccccc2Cl)c2nc3ccccc3nc21	i	i
O=C(NCCCN1CCOCC1)C(=O)Nc1ccc(F)c([N+](=O)[O-])c1	i	+
O=C(CSc1nc(=O)n(CCCO)c2c1CCC2)Nc1ccc(F)c([N+](=O)[O-])c1	i	i
NC(=O)c1ccc(NC(=O)CN2C(=O)c3ccccc3S2(=O)=O)cc1	i	i
Cc1cc(C)n(-c2cc(C(C)C)nc3c(-c4ccccc4)c(C)nn23)n1	i	+
CCCCN1CC(c2nc3ccccc3n2Cc2cccc(Cl)c2)CC1=O (centres undefined)	nt	+
Cc1ccc(CNC(=O)c2cc3c(=O)n4ccccc4nc3n(Cc3ccco3)c2=N)cc1	i	i
O=C1CCc2cc(S(=O)(=O)Nc3ccc(OC(F)(F)F)cc3)cc3c2N1CCC3	i	i
COc1cc([N+](=O)[O-])ccc1NC(=O)c1ccc(=O)n(Cc2ccccc2F)c1	i	+
O=C(CN1C(=O)c2ccccc2S1(=O)=O)NC1CCCCCC1	i	i
Cc1ccc(Cn2c(=O)c3c(nc4oc(-c5ccc(F)cc5)cn43)n(C)c2=O)cc1	i	+
CCCn1c(C2CC(=O)N(c3ccc(C)c(Cl)c3)C2)nc2ccccc21 (centres undefined)	nt	i
COc1ccc(-c2nnc(SCC(=O)Nc3cccc(C)c3)n2N)cc1OC	i	i
COc1nn(C)cc1C(=O)NCC(O)(c1ccccc1)C1CC1 (centres undefined)	nt	i
COc1cc(OC)cc(C(=O)Nc2nnc(-c3ccc(Br)s3)o2)c1	i	+
O=C(Cc1ccc(-c2ccccc2)cc1)Nn1cnc2c(cnn2-c2ccccc2)c1=O	i	i
Cc1cnc2c(c1SCC(=O)N(C(C)C)C(C)C)c(=O)n(C)c(=O)n2C	i	i
CCCOc1ccc(S(=O)(=O)NCC2CCN(C3CCCC3)CC2)cc1	i	+
O=C(CCCS(=O)(=O)c1ccccc1)Nc1ccccc1Oc1ccccc1	i	i
Cc1nnsc1C(=O)N1CCC(CNC(=O)c2cccc(Cl)c2)CC1	i	i
COc1ccc(NC(=O)Cc2ccc(SC)cc2)cc1	nt	i
COc1ccc(Br)cc1S(=O)(=O)N1CCCCCC1	nt	+
COc1nn(C)cc1C(=O)NCc1n[nH]c(=O)c2ccccc12	i	+
COc1ccc(CCS(=O)(=O)NCC(O)c2ccc(C(F)(F)F)cc2)cc1 (centres undefined)	i	+
SMILES	GIRK2 act	AMPAR-TARP mod
CCCC(=O)Nc1ccc(O)c(C(=O)/C=C/c2ccc(C(=O)O)cc2)c1	nt	i
O=C(NCCCn1nc(-c2cccs2)ccc1=O)c1ccc(F)cc1	i	i
CS(=O)(=O)N1CCCCC1C(=O)N(Cc1ccccc1)Cc1ccccc1 (centres undefined)	i	+
CCCS(=O)(=O)N1CCN(c2ccc3nnc(C4CC4)n3n2)CC1	i	i
COc1cc(C(c2c(O)cc(C)[nH]c2=O)c2c(O)cc(C)[nH]c2=O)cc(OC)c1OC	i	i
Cn1cccc1CN(C(=O)CSCc1ccccc1)C1CC1	i	nt
O=C(NCC(O)Cc1ccccc1)Nc1cccc(C(F)(F)F)c1 (centres undefined)	i	+
O=C(CN1CCN(C2c3ccccc3-c3ccccc32)CC1)Nc1cccc(F)c1	nt	i
CN1CCN(C(=O)c2cc3c(=O)n(C)c(=O)n(C)c3s2)CC1	i	+
COCCn1c(-n2nc(C)cc2C)nc2c1c(=O)n(Cc1ccccc1C)c(=O)n2C	i	i
O=S(=O)(c1ccccc1F)N1CCN(c2ccc3nnc(-c4ccco4)n3n2)CC1	i	+
O=C(NCC1CCN(C(=O)COc2ccccc2)CC1)c1cc(-c2ccco2)on1	i	i
O=c1c2ccccc2nc(SCc2nc(-c3cccs3)no2)n1Cc1ccco1	nt	i
COC(=O)c1ccc(CSc2cc(N3CCCC3)ncn2)o1	i	i
O=C(NCc1ccncc1)C(=O)Nc1ccc(F)c([N+](=O)[O-])c1	i	i
O=C1CC(NC(=O)c2ccc(-c3ccccc3)cc2)CN1 (centres undefined)	i	nt
COC(=O)c1sccc1S(=O)(=O)N(CC(=O)Nc1ccccc1OC)c1ccccc1	i	i
CC(c1ccccc1)n1c(N2CCCCC2)nc2c1c(=O)n(C)c(=O)n2C (centres undefined)	i	+
O=S(=O)(NCC(O)c1ccsc1)c1ccc(F)c(Cl)c1 (centres undefined)	i	i
O=c1[nH]c2c(s1)C1c3ccccc3OC3CCCC(S2)C31 (centres undefined)	nt	+
Cn1c(C(F)(F)F)nn(CCNC(=O)C2(c3ccc(Cl)cc3)CCCC2)c1=O	i	i
